Reference: PubChem BioAssay
Values joined by “and” are separate entries in the source; they are usually repeats but may differ in a detail not shown here. Identical values can stand only once. A number with no mark means an inactive call.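 Rule for the calls: active = percent response above a set limit, the screen-wide mean plus 3 SD (cut at about 130% in these data); inactive = the rest.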

Assay: TOR pathway RTG branch CIT2 reporter changes – S. cerevisiae, GFP fusion, multiplex flow cytometry, primary screen (AID 1870);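 note: barcoded CIT2-GFP strain pooled with four other GFP strains with rapamycin as positive control; median GFP fluorescence per well over plate mean of DMSO wells so 100% = DMSO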
Conditions: S. cerevisiae CIT2-GFP expression, 3 h, at 10 µM, hits give high values

Going from O=C(Cc1ccccc1[N+](=O)[O-])NCc1ccncc1 to O=C(CCc1ccccc1)Nc1ccccc1C(F)(F)F, the percent response of DMSO control rises from 101% to 107%.

First: Cn1nc(-c2ccc(Cl)cc2)nc2c(=O)n(C)c(=O)nc1-2
Second: Clc1cc(-c2ccc(/C=N/n3cnnc3)o2)ccc1Br
The percent response of DMSO control of the first is lower: 74.4% for the first, 102% for the second.

Compared with O=C(O)CCCCCNC(=O)Nc1ccc2c(c1)OCCO2, O=C(NCCO)c1ccc(Cl)c(Cl)c1 is lower in percent response of DMSO control: 112% for the first, 102% for the second.

Going from COc1ccc(S(N)(=O)=O)cc1C(N)=O to CCOc1ccc(C(NC(C)=O)c2ccc(OC)c(OC)c2)cc1 (stereo not drawn), the percent response of DMSO control rises from 97.8% to 99.3%.

First: Cc1occc(=O)c1O
Second: O=C1CC(c2ccc(O)cc2)Oc2cc(O)cc(O)c21 (stereo not drawn)
The percent response of DMSO control of the first is higher: 110% for the first, 107% for the second.

First: C[C@]12CCC3C(CC=C4C[C@@H](O)CC[C@@]43C)C1CCC2[C@]1(C)CCC(=O)O1 (stereo partly drawn)
Second: O=c1oc2c(CN3CCCCC3)c(O)ccc2c2c1CCCCC2
The percent response of DMSO control of the first is higher: 109% for the first, 102% for the second.

Compared with CC(=O)N(CCC1(c2ccc(C)cc2)CCOC(C(C)C)C1)Cc1ccco1 (stereo not drawn), Cc1ccc(-c2nnc(-c3ccc4c(c3)OCO4)o2)cc1 is lower in percent response of DMSO control: 116% for the first, 109% for the second.

First: COc1ccccc1N=CC1=C(O)CC(c2ccccc2)CC1=O (stereo not drawn)
Second: CC1=NN(C(=O)c2ccc(Br)cc2)C(O)(c2ccccc2)C1 (stereo not drawn)
The percent response of DMSO control of the first is lower: 96.6% for the first, 102% for the second.

Work on N/C(Cc1ccc(Cl)cc1Cl)=N\OC(=O)c1ccc(Br)o1 yielded a percent response of DMSO control of 106%.

With CN(C)C(=O)Oc1cccc([N+](C)(C)C)c1 the percent response of DMSO control was 100% and 91%.
